The values that follow come from PubChem BioAssay (NCI).

This is part of a sample that, as a whole, favours compounds with a hit. Of some 83,000 tested, about 20% had one in any assay.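 For each line, cells grew in 96-well plates with the test compound present at a single concentration for 48 hours.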 A number with no mark means an inactive call. Activity calls are given as the source filed them. The calls were made as follows: active = growth percent below 10; inactive = the rest.

Common to all, as to assay: NCI-60 one-dose screen, 48 h (100 = growth as untreated, 0 = no growth, -100 = all killed)
Conditions in all cases: 10 µM unless noted

The subject of assay [1] is NCI-H23 lung.
Assay [2] relates to NCI-H226 lung.
For assay [3], the system named is NCI-H322M lung.
Assay [4] deals with HOP-62 NSCLC.
Assay [5] has as its system NCI-H460 lung.
In assay [6] the test system is HOP-92 NSCLC.
In assay [7] the test system is NCI-H522 lung.
Assay [8] deals with A549/ATCC NSCLC.
Assay [9] deals with 786-0 renal.
Assay [10] deals with COLO 205 colon.
Assay [11] deals with DU-145 prostate.
Assay [12] concerns K-562 leukemia.
For assay [13], the system named is MALME-3M melanoma.
For assay [14], the system named is MDA-MB-231 breast.
The test system of assay [15] is RXF 393 renal.
The test system of assay [16] is SF-268 CNS.
The test system of assay [17] is SF-295 CNS.
The subject of assay [18] is SF-539 CNS.
Assay [19] has as its system UACC-257 melanoma.
Assay [20] relates to M14 melanoma.

`Cn1cc(-c2nc3c(F)cc4[nH]ncc4c3c3c2CCCC3)c(C(F)(F)F)n1`: the growth was 37.7% in assay [1]; 67.3% in [2]; 47.6% in [3]; 31% in assay [4]; 37.5% in assay [5]; -7.54% (active) in assay [6]. The growth in assay [7] is 0.529% (active); in assay [8], 17.3%; in assay [9] it was 42.7%; in assay [10], 35.6%; in [11], 52.3%; in assay [12], 19.3%. In addition, the growth is 59.7% in [13]; 48.9% in assay [14]; 23% in assay [15]; 47.7% in [16]; 49.2% in assay [17]; 27.9% in assay [18]. Also, the growth in [19] was 53.5%; in assay [20], 30.1%.
With `CC(=O)O[C@H]1CC[C@]2(C)[C@H]3CC=C4[C@@H]5CC(C)(C)CC[C@]5(C(=O)N5CCN(CCC#N)CC5)CC[C@@]4(C)[C@]3(C)CC[C@H]2C1(C)C`, the growth in assay [1] is 45.3%; in [2], 48.9%; in [3] it was 53.3%; in assay [4], 41.2%; in assay [5] it was -1.52% (active); in assay [6], 56.7%. Moreover, the growth was 38.9% in assay [7]; 25.6% in assay [8]; 47.4% in assay [9]; 21.1% in [10]; 57.8% in assay [11]; 10% in assay [12]. In addition, the growth in assay [13] was 26%; in [14], 48.5%; in [15], 74.3%; in assay [16], 51.8%; in assay [17], 65.5%; in assay [18] it was 16.7%. Further, the growth in assay [19] is 18.1%; in assay [20] it was 35.7%.
As for `CCOC(=O)c1c(NC(=O)c2ccccc2)sc2c3c(ccc12)OCN(C)C3`, the growth in [1] was 12.8%; in [2] it was 87.8%; in [3], -11.3% (active); in assay [4], 52.2%; in [5], -67.9% (active); in assay [6] it was -4.6% (active). Also, the growth in [7] is -51.4% (active); in assay [8], 22.2%; in assay [9], -79% (active); in assay [10], -54.7% (active); in [11], 11.6%; in assay [12], -53.3% (active). The growth in assay [13] is -89.2% (active); in assay [14], -74.7% (active); in assay [15], -73% (active); in [16], 9.19% (active); in assay [17], -76.8% (active); in assay [18] it was -43.7% (active). Further, the results for the growth in [19] and in assay [20] were -62.2% (active) and -74.2% (active), respectively.
For `CCN(CC)CCCC(Cc1ccccc1)Nc1c2ccc(Cl)cc2nc2ccc(OC)cc12` (stereo not given), the growth in assay [1] is 67.1%; in assay [2] it was 84.4%; in [3], 9.3% (active); in assay [4], 67.3%; in assay [5] it was 28.6%; in [6], -4.73% (active). In addition, the growth is 1.88% (active) in [7]; 39.3% in assay [8]; -22.6% (active) in [9]; -42.3% (active) in assay [10]; 62.3% in assay [11]; -39.2% (active) in [12]. Moreover, the growth is -78.3% (active) in [13]; -31.3% (active) in [14]; -51.7% (active) in [15]; 51.9% in assay [16]; -37.9% (active) in assay [17]; -87.5% (active) in [18]. In addition, the values for the growth in [19] and in assay [20] were -40.8% (active) and -76.9% (active), respectively.
For `O=CN1N=C(c2cccc(Nc3ccnc4cc(Cl)ccc34)c2)CC1c1ccc(Cl)cc1` (stereo not given), the growth in assay [1] was 1.81% (active); in assay [2] it was 59.4%; in assay [3], 59.6%; in assay [4], 24.2%; in [5], 19.3%; in assay [6], 21.9%. The growth in assay [7] is -17.4% (active); in assay [8] it was 34.3%; in assay [9] it was 28.8%; in assay [10], -9.28% (active); in assay [11] it was 23.8%; in assay [12], 15.8%. Further, the growth in assay [13] was 44.4%; in assay [14], 30.2%; in [15], -4.85% (active); in assay [16], 37.1%; in [17], 11.7%; in assay [18] it was 19.2%. In addition, the growth in assay [19] is 52.8%; in [20] it was 21.7%.
`c1ccc(Cn2cc3c(c2-c2ccccc2)CCc2cnoc2-3)cc1`: the growth in assay [1] is 78.8%; in assay [2], 83.6%; in [3] it was 95.6%; in assay [4] it was 75.1%; in [5], 53.7%; in assay [6], 65.8%. The growth in [7] is 56.6%; in [8] it was 59.6%; in assay [9], 80.2%; in assay [10], 80.5%; in assay [11], 88.3%; in [12], 16.2%. Moreover, the growth in assay [13] is 45.8%; in assay [14] it was 87.2%; in assay [15], 80.6%; in assay [16] it was 76.6%; in assay [17] it was 60.4%; in assay [18] it was 71.9%. Besides, the growth in assay [19] was 92.4%; in assay [20] it was 44.1%.
Consider `O=C1CCCCN1c1ccc(C2=NCCCN2)cc1`, for which the growth is 99.2% in assay [1]; 101% in [2]; 92.3% in assay [3]; 101% in assay [4]; 94.9% in assay [5]; 117% in assay [6]. In addition, the growth was 79.1% in assay [7]; 97% in [8]; 95% in assay [9]; 104% in assay [10]; 103% in assay [11]; 80.6% in [12]. Further, the growth was 77.4% in assay [13]; 88.6% in [14]; 90.4% in assay [15]; 92% in assay [16]; 85.1% in assay [17]; 64.7% in assay [18]. The growth in assay [19] was 111%; in assay [20], 104%.
